Data from PubChem BioAssay AID2796 (The Scripps Research Institute Molecular Screening Center, 2010).
The whole screen tested about 320,000 compounds, of which about 8,000 (2.5%) were called active. Cut-off read from the data, not from the text of the source: active = activation above about 47%; inactive = the rest. What follows is part of a selection rich in actives, with near analogues and random picks from the rest.

Biological target: Aryl hydrocarbon receptor (Homo sapiens) (UniProt P35869)
Sequence (P35869 whole entry, looked up): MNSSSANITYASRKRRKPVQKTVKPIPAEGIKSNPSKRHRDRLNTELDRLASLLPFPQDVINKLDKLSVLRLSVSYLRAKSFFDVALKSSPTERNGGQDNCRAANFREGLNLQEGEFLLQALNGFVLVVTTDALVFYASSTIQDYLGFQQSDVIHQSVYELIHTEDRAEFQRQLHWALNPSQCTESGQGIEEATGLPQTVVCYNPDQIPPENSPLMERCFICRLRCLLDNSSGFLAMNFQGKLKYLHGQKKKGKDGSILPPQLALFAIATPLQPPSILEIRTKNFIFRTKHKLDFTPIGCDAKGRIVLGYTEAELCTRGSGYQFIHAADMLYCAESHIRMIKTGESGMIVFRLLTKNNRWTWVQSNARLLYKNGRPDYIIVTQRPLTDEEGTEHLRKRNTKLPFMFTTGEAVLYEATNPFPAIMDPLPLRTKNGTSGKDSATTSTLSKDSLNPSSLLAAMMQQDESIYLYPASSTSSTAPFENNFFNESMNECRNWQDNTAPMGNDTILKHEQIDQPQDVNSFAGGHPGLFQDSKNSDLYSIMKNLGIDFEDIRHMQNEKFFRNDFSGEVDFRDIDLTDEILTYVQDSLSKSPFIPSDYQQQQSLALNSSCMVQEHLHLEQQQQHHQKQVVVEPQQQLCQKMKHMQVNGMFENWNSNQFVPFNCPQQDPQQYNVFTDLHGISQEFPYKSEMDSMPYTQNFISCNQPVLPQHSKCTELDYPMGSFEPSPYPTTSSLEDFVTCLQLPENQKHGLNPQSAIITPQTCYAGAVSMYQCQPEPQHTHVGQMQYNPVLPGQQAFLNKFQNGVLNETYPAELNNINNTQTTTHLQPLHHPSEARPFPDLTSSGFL
Experiment: AHR activators, primary screen, cell-based, luminescence, luciferase reporter, human (AID 2796);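 note: 0% = vehicle wells and 100% = reference agonist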
Settings: AHR-responsive luciferase reporter cells, at 5 µM, stronger effect = higher value

Row | Structure (SMILES) | activation
1 | COC(=O)c1sccc1NC(=O)c1ccc(Cl)cc1 | 37.4% (inactive)
2 | Cc1ccc(S(=O)(=O)CCC(=O)OCC(=O)NCCc2ccc(S(N)(=O)=O)cc2)cc1 | -0.33% (inactive)
3 | CCOc1ccc(NC(=O)[C@H](C)NC(=O)C2CC(=O)N(c3ccc(OC)cc3)C2)cc1 (some centres undefined) | 1.62% (inactive)
4 | Cc1ccc(Sc2cc(N3CCOCC3)nc(-c3ccccc3)n2)cc1 | 3.2% (inactive)
5 | COCc1cc(C)nc(SCC(=O)Nc2cccc(C)c2)c1C#N | 2.83% (inactive)
6 | O=C(CN1CCN(c2ccc(Cl)cc2)CC1)NCc1cccs1 | -1.24% (inactive)
7 | O=C(Nc1ccccc1)c1ccc(NC(=O)c2cccs2)cc1 | -3.44% (inactive)
8 | O=C(CNC(=O)c1cc(=O)[nH]c2ccccc12)Nc1ccc(F)c(F)c1 | 70.8% (active)
9 | O=C(Nc1ccc(Cl)cn1)c1cnn2cccnc12 | 129% (active)
10 | COc1ccccc1-c1nnc(NC(=O)c2cccc(N3C(=O)CCC3=O)c2)o1 | 33.9% (inactive)
11 | CCC(C)(C)NC(=O)/C=C/c1cc(OC)c(OC)c(S(=O)(=O)N2CCc3ccccc32)c1 | 5.39% (inactive)
12 | CC1CCCCN1C(=O)CCS(=O)(=O)Cc1ccccc1 (centres undefined) | -0.28% (inactive)
13 | COc1ccc(NC(=O)c2oc3ccc(S(=O)(=O)N4CCOCC4)cc3c2C)cc1 | 10.4% (inactive)
14 | C/C(=N\Nc1nc(N2CCOCC2)nc(N2CCOCC2)n1)c1ccc([N+](=O)[O-])cc1 | 0.4% (inactive)
15 | COc1cc(NC(=O)c2cccs2)ccc1NC(=O)c1ccccc1Cl | -11.1% (inactive)
16 | COc1ccc2sc(-c3ccc(S(C)(=O)=O)cc3)c(-c3ccc(C(N)=O)cc3)c2c1 | 17.8% (inactive)
17 | CCn1c2ccccc2c2cc(NC(=O)CNC)ccc21 | 44.7% (inactive)
18 | O=C(COC(=O)c1ccc[nH]c1=O)Nc1ccc2c(c1)OC(F)(F)O2 | 0.45% (inactive)
19 | Cc1cc(=O)oc2c3c(cc(OCC(=O)NCc4ccccn4)c12)OC(C)(C)CC3 | 4.58% (inactive)
20 | CC(C)OC(=O)Cn1nc(C(F)(F)F)c2c1CCCC2 | -2.63% (inactive)
21 | O=C(NNC(=O)c1cccnc1)Nc1ccccc1 | -0.59% (inactive)
22 | CCCCNC(=O)C1CCCN(S(=O)(=O)c2ccc(S(=O)(=O)NCC(C)C)cc2)C1 (centres undefined) | -3.28% (inactive)
23 | CC(Sc1nc2cc(Cl)ccc2s1)C(=O)Nc1ccc2c(c1)OCO2 (centres undefined) | 65.3% (active)
24 | O=C(CN1C(=O)NC2(CCOc3ccccc32)C1=O)NCc1ccc(F)cc1 (centres undefined) | 0.77% (inactive)
25 | O=C(Nc1nnc(-c2ccccc2)o1)c1cccc(S(=O)(=O)N2CCOCC2)c1 | 2.09% (inactive)

Row | Structure (SMILES) | activation
26 | N#CCCCn1c(O)c(N=NC(=O)C(O)c2ccccc2)c2ccccc21 (centres undefined) | 6.74% (inactive)
27 | Cc1cc(=O)oc2cc(OCC(=O)N3CCN(c4ccc(F)cc4)CC3)c(Cl)cc12 | -0.42% (inactive)
28 | O=S(=O)(O)c1nc2ccccc2n1Cc1ccc(Cl)cc1Cl | 3.2% (inactive)
29 | COc1cccc2cc(C(N)=O)/c(=N\NC(=O)c3ccccc3)oc12 | 8.63% (inactive)
30 | O=C(CCl)Nc1cccc(CP(=O)(c2ccccc2)c2ccccc2)c1 | -0.56% (inactive)
31 | COc1ccc2ccn(C)c2c1 | 5.22% (inactive)
32 | CCNC(=S)N(CCc1c(C)[nH]c2ccc(C)cc12)Cc1ccco1 | 59.4% (active)
33 | O=C(CN1CCN(c2ccc(Cl)cc2)CC1)c1ccccc1 | 73.2% (active)
34 | Cc1c(C)c(C)c2[nH]c(=S)[nH]c2c1C | 52.1% (active)
35 | COc1ccccc1CN1CC(C(=O)NCCc2cn[nH]c2)CCC1=O (centres undefined) | 2.31% (inactive)
36 | COC(=O)c1cc(C(=O)OCC(=O)Nc2cc(C)on2)cc([N+](=O)[O-])c1 | 0.26% (inactive)
37 | O=S(=O)(NCCSc1ccccn1)c1ccc(Cl)cc1 | 0.03% (inactive)
38 | CNC(=O)c1ccc2nc(NC(C)=O)sc2c1 | 84.2% (active)
39 | Cc1ccc(/C([O-])=C(/C(=S)NCc2ccco2)[n+]2ccccc2)cc1[N+](=O)[O-] | 2.88% (inactive)
40 | Cc1noc(C)c1/C=N/Nc1ccc2ccccc2n1 | 83.3% (active)
41 | CCn1c2ccccc2c2cc(CC(N)=O)ccc21 | 1.45% (inactive)
42 | CCOc1ccc(C2c3[nH]c4ccccc4c3CCN2Cc2cn(CC)nc2C)cc1 (centres undefined) | 58.7% (active)
43 | COc1cc2ccccc2cc1C(=O)N1CCOCC1 | 0.61% (inactive)
44 | COc1cc2ccccc2cc1C(=O)Nc1ccncc1 | 5.1% (inactive)
45 | Cc1nc(-c2ccccc2)cn2c1nc1ccccc12 | 77% (active)
46 | CC(=O)Nn1cc2c(=O)n(C)c(=O)n(C)c2c1 | 1.7% (inactive)
47 | O=[N+]([O-])c1ccc2nc(-c3ccccn3)[nH]c2c1 | 3.58% (inactive)
48 | COc1cccc(NC(=O)CSc2nnc(-c3cccnc3)o2)c1 | 29.8% (inactive)
49 | COc1ccc(C(=O)Nc2ccccc2C(=O)N/N=C/c2ccccc2OC)cc1 | 103% (active)
50 | Cc1cccc(-c2nc3ccccc3c(=O)n2NC(=O)Cc2ccc(Cl)cc2)c1 | -0.38% (inactive)

Row | Structure (SMILES) | activation
51 | COc1ccc2[nH]c(C(=O)Nc3ccccc3Cl)cc2c1 | 21% (inactive)
52 | C/C(=N\Nc1ncc(Cl)cc1Cl)c1cccs1 | 1.11% (inactive)
53 | COC(=O)c1ccc(NC(=O)c2cc(Cl)ccc2OC)cc1 | 2.68% (inactive)
54 | NS(=O)(=O)c1ccc2nc(NC(=O)CS(=O)(=O)c3ccc(F)cc3)sc2c1 | 8.79% (inactive)
55 | Cc1ccc2nc(SCc3cn4c(C)cc(C)nc4n3)[nH]c2c1 | 62.1% (active)
56 | Cc1ccc(C)c(NC(=O)COC(=O)Cn2c(C)csc2=O)c1 | 2.35% (inactive)
57 | CCOc1ccc(CN2CCN(Cc3ccon3)CC2CCO)cc1 (centres undefined) | 7.62% (inactive)
58 | O=C(Nc1cccn(Cc2ccccc2Cl)c1=O)NC1CCCCC1 | -0.61% (inactive)
59 | N#C/C(=C\c1cccnc1)C(=O)Nc1ccc(SC(F)F)cc1 | 3.63% (inactive)
60 | COc1ccccc1Oc1ccc(N/C=C2/CCCC2=O)cc1 | 0.2% (inactive)
61 | O=C(NCc1ccc2c(c1)OCO2)C(=O)NCC1OCCN1S(=O)(=O)c1ccc(F)cc1 (centres undefined) | 1.35% (inactive)
62 | CCNC(=O)c1cnn(-c2ccccc2)c1-c1ccccc1 | 0.69% (inactive)
63 | Cc1csc(NC(=S)Nc2cccc(Cl)c2)n1 | 81.2% (active)
64 | COc1cccc(NC(=O)NCCN2CCCCC2)c1 | 2.06% (inactive)
65 | O=c1oc2c(Cl)cc(Cl)cc2cc1-c1nnc(Nc2ccccc2F)s1 | 10.5% (inactive)
66 | CC(C)C(=O)Nc1cccc(C(=O)Nc2ccc3c(c2)OCO3)c1 | 56% (active)
67 | Nc1c(C(=O)NCc2ccccc2)sc2nc3c(cc12)C(=O)CCC3 | 2.82% (inactive)
68 | O=C(COC(=O)c1ccc(F)cc1)NCC1COc2ccccc2O1 (centres undefined) | -0.1% (inactive)
69 | c1ccc(C2=Nc3cccc4cccc(c34)N2)cc1 | 19.3% (inactive)
70 | CCOc1ccc(CN2CCN(CCCc3ccccc3)C(CCO)C2)cc1 (centres undefined) | 0.01% (inactive)
71 | O=C(OCC(=O)N1CCN(c2ccccc2)CC1)c1ccc([N+](=O)[O-])s1 | 0.3% (inactive)
72 | COc1ccc(Cl)cc1NC(=O)CN(C)C(=O)CCCc1c[nH]c2ccccc12 | 51.8% (active)
73 | CCOC(=O)c1cc(NC(=O)c2ccc(Cl)cc2)c(=O)oc1-c1ccccc1 | -1.16% (inactive)
74 | COc1ccc(/C=N/Nc2ccccc2C(=O)O)cc1 | 3.83% (inactive)
75 | CCN(CC)S(=O)(=O)N1CCC(C(=O)NC(C)CCc2ccccc2)CC1 (centres undefined) | -1.06% (inactive)

Row | Structure (SMILES) | activation
76 | CCN(Cc1nc2ccccc2c(=O)[nH]1)Cc1cc(=O)oc2cc(C)c(C)cc12 | 0.64% (inactive)
77 | CCOc1ccc2[nH]c(C(=O)N/N=C/c3cccc(OC)c3OC)cc2c1 | 33% (inactive)
78 | COc1ccc(C(C(=O)NCc2ccccc2)N(Cc2cccs2)C(=O)c2cnccn2)cc1 (centres undefined) | -1.35% (inactive)
79 | O=C(Nc1nnc(-c2ccccc2)o1)c1cc(-c2cccs2)nc2ccccc12 | 5.25% (inactive)
80 | COc1cccc2sc(Nc3nc(C)c(C(C)=O)s3)nc12 | 67.4% (active)
81 | CCCOc1ccccc1-c1nc(SCCC(=O)O)n[nH]1 | 10.6% (inactive)
82 | OC(COc1ccc(CN2CCSCC2)cc1)CN1CCCCC1 (centres undefined) | -1.38% (inactive)
83 | COc1ccccc1N1CCN(C(=O)Cn2nnc(-c3cccs3)n2)CC1 | 4.18% (inactive)
84 | CC1CCN(C(=O)C2CCN(S(=O)(=O)N3CCC4(CC3)OCCO4)CC2)CC1 | 0.37% (inactive)
85 | CC(=O)Nc1cccc(Nc2nc(-c3cccs3)nc3ccccc23)c1 | 51.4% (active)
86 | CN(C)/C=C1/Nc2ccccc2C1=O | 33.7% (inactive)
87 | Cc1cc(=O)oc2c1c(C)nn2-c1ccc(Cl)cc1 | 58% (active)
88 | O=C(Cn1cnc2c(OCc3ccccc3)ncnc21)NCCCn1ccnc1 | -1.22% (inactive)
89 | O=C(COC(=O)c1ccc2c(c1)OCCO2)NCc1ccccc1Cl | -0.15% (inactive)
90 | Cc1cc(C)nc(NC(=O)c2cccc([N+](=O)[O-])c2)c1 | 40.8% (inactive)
91 | N#C/C(=C1/CCCN1)c1ccccn1 | 0.38% (inactive)
92 | Cc1ccc2nc(SCC(=O)NC3CCCC3)[nH]c2c1 | 42.2% (inactive)
93 | O=C(Nc1ccnc(-c2ccncc2)n1)c1cccs1 | 55.7% (active)
94 | COc1ccc(CCc2nc(-c3cccs3)no2)cc1 | 1.87% (inactive)
95 | Cc1c([N+](=O)[O-])c(N)nn1C | 2.61% (inactive)
96 | COC(=O)c1ccccc1NC(=O)CSc1nnnn1C | 3.56% (inactive)
97 | NC(=O)C1(N2CCCCC2)CCN(C(=O)c2ccc(C#Cc3ccccc3)o2)CC1 | 0.68% (inactive)
98 | COCCN1CCn2c(nc3cc(NS(C)(=O)=O)ccc32)C1 | 4.78% (inactive)
99 | CCc1ccccc1NC(=O)/C(=C/c1ccccc1)c1ccccc1 | 0.15% (inactive)
